Source: the supplement of paper PMC10849652
The full data set covers some 8,800 targets. This sample favours those with a hit. About 0.5% of all pairs of compound and target were hits. Unmarked numbers belong to inactive results.

How the values were obtained:
Assay in all cases: log2 fold change, soluble protein after heating vs DMSO (PISA); higher = thermal stabilisation; K562 lysate, 10 uM; active = over 0.2 and 3.5 SD of the protein, either way, in both replicates (recomputed)
lapatinib = compound: CS(=O)(=O)CCNCc1ccc(-c2ccc3ncnc(Nc4ccc(OCc5cccc(F)c5)c(Cl)c4)c3c2)o1 [lapatinib]
Method in brief: (§1)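 A 30 min treatment with 10 μM compound was applied to crude K562 extract at 1 mg/mL protein in PBS pH 7.4 with 1 mM MgCl2. Heating for 3 min spanned 48°C-58°C, after which aliquots were pooled, adjusted to 0.5% NP-40 at 4°C and spun at 21,000xg for 90 min. TMTpro 16plex LC-MS/MS of the supernatant, with channel sums equalised, gave values recorded as log-two fold change in thermal stability against solvent controls, from duplicates.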

pictilisib = compound: CS(=O)(=O)N1CCN(Cc2cc3nc(-c4cccc5[nH]ncc45)nc(N4CCOCC4)c3s2)CC1 [pictilisib]
Method in brief: as §1

crizotinib = compound: C[C@@H](Oc1cc(-c2cnn(C3CCNCC3)c2)cnc1N)c1c(Cl)ccc(F)c1Cl [crizotinib]
Method in brief: as §1

[1] = compound: C[C@H](C1=CC=C(C=C1)C(=O)NC2=C3C=CNC3=NC=C2)N
Method in brief: as §1

duvelisib = compound: C[C@H](Nc1ncnc2nc[nH]c12)c1cc2cccc(Cl)c2c(=O)n1-c1ccccc1 [duvelisib]
Method in brief: as §1

gandotinib = compound: Cc1cc(Nc2cc(CN3CCOCC3)c3nc(C)c(Cc4ccc(Cl)cc4F)n3n2)n[nH]1 [gandotinib]
Method in brief: as §1

tozasertib = compound: Cc1cc(Nc2cc(N3CCN(C)CC3)nc(Sc3ccc(NC(=O)C4CC4)cc3)n2)n[nH]1 [tozasertib]
Method in brief: as §1

doramapimod = compound: Cc1ccc(-n2nc(C(C)(C)C)cc2NC(=O)Nc2ccc(OCCN3CCOCC3)c3ccccc23)cc1 [doramapimod]
Method in brief: as §1

bafetinib = compound: Cc1ccc(NC(=O)c2ccc(CN3CC[C@H](N(C)C)C3)c(C(F)(F)F)c2)cc1Nc1nccc(-c2cncnc2)n1 [bafetinib]
Method in brief: as §1

[2] = compound: Cc1cccc(CC(=O)N2CCc3c2ccc(-c2cn(C)c4ncnc(N)c24)c3F)n1
Method in brief: as §1

nilotinib = compound: Cc1cn(-c2cc(NC(=O)c3ccc(C)c(Nc4nccc(-c5cccnc5)n4)c3)cc(C(F)(F)F)c2)cn1 [nilotinib]
Method in brief: as §1

[3] = compound: Cc1nc(Nc2n[nH]c3c2CN(C(=O)N[C@H](CN(C)C)c2ccccc2)C3(C)C)c2sccc2n1
Method in brief: as §1

dasatinib = compound: Cc1nc(Nc2ncc(C(=O)Nc3c(C)cccc3Cl)s2)cc(N2CCN(CCO)CC2)n1 [dasatinib]
Method in brief: as §1

[4] = compound: Cc1ncc(-c2ccnc(Nc3ccc(S(C)(=O)=O)cc3)n2)n1C(C)C
Method in brief: as §1

[5] = compound: Cn1cc(-c2ccc3c(c2)CCN3C(=O)Cc2cccc(C(F)(F)F)c2)c2c(N)ncnc21
Method in brief: as §1

quisinostat = compound: Cn1cc(CNCC2CCN(c3ncc(C(=O)NO)cn3)CC2)c2ccccc21 [quisinostat]
Method in brief: as §1

tipifarnib = compound: Cn1cncc1[C@@](N)(c1ccc(Cl)cc1)c1ccc2c(c1)c(-c1cccc(Cl)c1)cc(=O)n2C [tipifarnib]
Method in brief: as §1

[6] = compound: NC(=O)Nc1cc(-c2cccc(F)c2)sc1C(=O)N[C@H]1CCCNC1
Method in brief: as §1

[7] = compound: NC(=O)c1cnc(N[C@@H]2CCCC[C@@H]2N)nc1Nc1cccc(-n2nccn2)c1
Method in brief: as §1

[8] = compound: NC1(c2ccc(-c3nc4ccn5c(=O)[nH]nc5c4cc3-c3ccccc3)cc2)CCC1
Method in brief: as §1

UniProt Q9Y4P8, sequence (Q9Y4P8 whole entry, looked up): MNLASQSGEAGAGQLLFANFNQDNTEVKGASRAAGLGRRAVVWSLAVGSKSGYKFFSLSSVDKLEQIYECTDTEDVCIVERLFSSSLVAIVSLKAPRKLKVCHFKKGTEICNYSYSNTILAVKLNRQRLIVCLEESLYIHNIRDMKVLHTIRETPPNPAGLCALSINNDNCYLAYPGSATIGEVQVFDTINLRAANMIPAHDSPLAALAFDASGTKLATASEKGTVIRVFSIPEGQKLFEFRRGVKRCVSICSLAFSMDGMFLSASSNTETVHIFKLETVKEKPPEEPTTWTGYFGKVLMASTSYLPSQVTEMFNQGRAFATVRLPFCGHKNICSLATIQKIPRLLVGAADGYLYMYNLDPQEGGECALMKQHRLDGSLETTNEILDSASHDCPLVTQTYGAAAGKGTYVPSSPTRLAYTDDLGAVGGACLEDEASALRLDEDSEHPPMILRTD
UniProt Q9Y6I4, sequence (Q9Y6I4 whole entry, looked up): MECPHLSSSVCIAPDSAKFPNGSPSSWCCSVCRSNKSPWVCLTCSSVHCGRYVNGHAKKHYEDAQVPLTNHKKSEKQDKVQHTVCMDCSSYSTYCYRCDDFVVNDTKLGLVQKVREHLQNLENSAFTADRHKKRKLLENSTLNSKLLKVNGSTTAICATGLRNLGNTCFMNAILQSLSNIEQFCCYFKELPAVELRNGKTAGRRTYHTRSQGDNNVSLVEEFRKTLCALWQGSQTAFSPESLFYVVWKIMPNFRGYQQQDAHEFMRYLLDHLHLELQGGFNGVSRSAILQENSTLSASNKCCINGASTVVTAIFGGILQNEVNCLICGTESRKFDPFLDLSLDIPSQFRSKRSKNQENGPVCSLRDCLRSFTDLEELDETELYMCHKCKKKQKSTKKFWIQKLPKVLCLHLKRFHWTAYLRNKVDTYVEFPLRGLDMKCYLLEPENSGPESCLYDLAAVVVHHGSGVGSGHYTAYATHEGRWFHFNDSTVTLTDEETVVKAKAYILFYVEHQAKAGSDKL
UniProt Q14191, sequence (Q14191 whole entry, looked up): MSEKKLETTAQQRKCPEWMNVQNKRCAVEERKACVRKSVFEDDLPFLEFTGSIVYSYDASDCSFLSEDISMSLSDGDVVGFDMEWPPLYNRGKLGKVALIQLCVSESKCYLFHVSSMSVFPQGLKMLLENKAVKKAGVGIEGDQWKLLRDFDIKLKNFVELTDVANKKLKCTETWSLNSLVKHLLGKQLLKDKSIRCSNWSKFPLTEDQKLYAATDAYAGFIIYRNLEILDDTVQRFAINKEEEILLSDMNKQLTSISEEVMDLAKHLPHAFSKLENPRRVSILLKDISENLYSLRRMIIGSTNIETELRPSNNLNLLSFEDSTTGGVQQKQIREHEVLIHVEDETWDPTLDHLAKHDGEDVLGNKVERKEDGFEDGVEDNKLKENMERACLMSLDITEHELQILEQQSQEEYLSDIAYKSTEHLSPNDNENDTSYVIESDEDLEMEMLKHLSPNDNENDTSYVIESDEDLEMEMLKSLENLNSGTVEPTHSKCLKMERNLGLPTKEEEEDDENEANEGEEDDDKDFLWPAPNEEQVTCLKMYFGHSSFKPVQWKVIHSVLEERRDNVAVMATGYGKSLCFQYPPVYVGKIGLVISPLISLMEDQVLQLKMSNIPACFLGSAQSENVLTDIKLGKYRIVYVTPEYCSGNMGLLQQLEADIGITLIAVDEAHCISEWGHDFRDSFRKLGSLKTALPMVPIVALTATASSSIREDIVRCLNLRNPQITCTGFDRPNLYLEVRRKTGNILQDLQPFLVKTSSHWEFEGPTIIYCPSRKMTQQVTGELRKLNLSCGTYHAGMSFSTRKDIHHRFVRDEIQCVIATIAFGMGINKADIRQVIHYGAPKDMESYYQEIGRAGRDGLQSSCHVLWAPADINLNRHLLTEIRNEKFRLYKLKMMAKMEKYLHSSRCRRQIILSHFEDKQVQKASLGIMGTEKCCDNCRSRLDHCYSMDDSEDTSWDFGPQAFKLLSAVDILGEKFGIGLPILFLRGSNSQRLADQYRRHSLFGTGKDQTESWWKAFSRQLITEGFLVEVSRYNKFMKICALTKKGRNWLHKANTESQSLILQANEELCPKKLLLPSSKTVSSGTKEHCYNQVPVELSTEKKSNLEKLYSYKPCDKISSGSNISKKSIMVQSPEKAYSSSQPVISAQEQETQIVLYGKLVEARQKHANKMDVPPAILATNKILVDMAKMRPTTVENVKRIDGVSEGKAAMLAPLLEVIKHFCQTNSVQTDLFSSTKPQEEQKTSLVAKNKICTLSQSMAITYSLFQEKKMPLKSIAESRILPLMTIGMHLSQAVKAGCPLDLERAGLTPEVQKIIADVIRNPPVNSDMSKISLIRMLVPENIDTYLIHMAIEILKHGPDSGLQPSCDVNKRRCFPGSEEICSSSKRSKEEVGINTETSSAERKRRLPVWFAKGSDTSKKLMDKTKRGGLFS
UniProt P40818, sequence (P40818 whole entry, looked up): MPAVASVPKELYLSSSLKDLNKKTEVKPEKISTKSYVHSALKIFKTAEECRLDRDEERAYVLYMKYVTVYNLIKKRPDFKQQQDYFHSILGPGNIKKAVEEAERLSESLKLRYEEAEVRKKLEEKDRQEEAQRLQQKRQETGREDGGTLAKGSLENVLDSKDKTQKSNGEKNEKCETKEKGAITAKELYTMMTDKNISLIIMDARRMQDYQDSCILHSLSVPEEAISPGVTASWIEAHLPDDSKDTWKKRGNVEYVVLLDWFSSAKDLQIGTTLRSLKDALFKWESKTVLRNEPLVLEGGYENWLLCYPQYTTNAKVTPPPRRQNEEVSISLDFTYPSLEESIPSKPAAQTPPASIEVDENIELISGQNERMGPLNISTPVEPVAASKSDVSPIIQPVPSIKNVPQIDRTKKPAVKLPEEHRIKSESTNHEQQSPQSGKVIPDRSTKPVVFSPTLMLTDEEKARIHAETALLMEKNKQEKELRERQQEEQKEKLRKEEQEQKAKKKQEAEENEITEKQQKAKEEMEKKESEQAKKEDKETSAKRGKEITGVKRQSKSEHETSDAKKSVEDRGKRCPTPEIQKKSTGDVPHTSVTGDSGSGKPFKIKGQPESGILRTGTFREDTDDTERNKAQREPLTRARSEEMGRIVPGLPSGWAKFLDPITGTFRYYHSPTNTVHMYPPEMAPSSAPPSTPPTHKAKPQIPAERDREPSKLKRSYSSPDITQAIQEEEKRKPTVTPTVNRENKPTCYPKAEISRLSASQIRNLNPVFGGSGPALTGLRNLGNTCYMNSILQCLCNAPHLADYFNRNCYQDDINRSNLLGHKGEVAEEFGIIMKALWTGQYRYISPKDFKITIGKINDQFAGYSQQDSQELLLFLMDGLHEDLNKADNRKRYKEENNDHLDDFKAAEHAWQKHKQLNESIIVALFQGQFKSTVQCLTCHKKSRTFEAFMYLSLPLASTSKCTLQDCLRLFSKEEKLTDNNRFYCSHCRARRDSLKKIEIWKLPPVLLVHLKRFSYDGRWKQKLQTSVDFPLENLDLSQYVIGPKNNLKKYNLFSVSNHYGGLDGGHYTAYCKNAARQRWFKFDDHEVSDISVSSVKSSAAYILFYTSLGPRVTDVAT
UniProt Q7Z739, sequence (Q7Z739 whole entry, looked up): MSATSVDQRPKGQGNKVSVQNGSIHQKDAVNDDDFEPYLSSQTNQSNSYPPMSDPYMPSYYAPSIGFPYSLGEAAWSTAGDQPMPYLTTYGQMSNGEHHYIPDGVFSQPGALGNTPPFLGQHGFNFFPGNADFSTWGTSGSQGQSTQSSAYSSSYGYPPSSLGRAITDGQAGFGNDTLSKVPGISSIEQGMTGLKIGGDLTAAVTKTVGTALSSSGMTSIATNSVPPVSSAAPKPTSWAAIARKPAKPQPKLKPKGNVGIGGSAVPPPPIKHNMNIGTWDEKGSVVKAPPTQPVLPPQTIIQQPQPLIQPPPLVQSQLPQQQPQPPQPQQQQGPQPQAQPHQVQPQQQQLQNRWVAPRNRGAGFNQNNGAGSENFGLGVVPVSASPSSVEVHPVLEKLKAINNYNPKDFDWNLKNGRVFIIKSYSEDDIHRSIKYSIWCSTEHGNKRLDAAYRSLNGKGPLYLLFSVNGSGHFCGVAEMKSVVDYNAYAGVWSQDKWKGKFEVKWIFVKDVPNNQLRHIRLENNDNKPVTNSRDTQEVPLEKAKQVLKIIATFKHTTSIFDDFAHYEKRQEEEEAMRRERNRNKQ
UniProt Q86WB0, sequence (Q86WB0 whole entry, looked up): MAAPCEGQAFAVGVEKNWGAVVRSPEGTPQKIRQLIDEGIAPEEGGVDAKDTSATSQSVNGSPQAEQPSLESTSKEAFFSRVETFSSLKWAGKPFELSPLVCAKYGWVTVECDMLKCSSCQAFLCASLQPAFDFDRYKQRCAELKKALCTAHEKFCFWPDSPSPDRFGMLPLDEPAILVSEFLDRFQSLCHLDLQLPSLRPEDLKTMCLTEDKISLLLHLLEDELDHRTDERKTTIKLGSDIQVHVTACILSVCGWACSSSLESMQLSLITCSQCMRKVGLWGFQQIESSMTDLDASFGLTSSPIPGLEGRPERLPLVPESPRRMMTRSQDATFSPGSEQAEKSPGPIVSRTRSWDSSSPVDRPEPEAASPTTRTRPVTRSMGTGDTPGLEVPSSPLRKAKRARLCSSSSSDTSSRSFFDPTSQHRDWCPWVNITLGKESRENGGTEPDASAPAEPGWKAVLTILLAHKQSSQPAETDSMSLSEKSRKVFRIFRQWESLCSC
UniProt Q9UBK9, sequence (Q9UBK9 whole entry, looked up): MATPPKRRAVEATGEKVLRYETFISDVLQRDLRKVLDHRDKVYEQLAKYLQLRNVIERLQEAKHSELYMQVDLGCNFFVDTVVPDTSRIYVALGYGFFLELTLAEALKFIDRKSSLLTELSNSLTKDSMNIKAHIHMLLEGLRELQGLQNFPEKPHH
UniProt Q86U90, sequence (Q86U90 whole entry, looked up): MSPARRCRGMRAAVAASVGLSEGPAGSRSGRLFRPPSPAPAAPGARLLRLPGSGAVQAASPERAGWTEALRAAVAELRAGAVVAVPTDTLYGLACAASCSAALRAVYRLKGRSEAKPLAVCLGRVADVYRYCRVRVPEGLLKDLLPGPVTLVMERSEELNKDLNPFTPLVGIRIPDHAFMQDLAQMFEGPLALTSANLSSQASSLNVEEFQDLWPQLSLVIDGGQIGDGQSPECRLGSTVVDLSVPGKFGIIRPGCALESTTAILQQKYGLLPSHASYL

Target | log2 fold change (lapatinib) | log2 fold change (pictilisib) | log2 fold change (crizotinib) | log2 fold change [1] | log2 fold change (duvelisib) | log2 fold change (gandotinib) | log2 fold change (tozasertib) | log2 fold change (doramapimod) | log2 fold change (bafetinib) | log2 fold change [2] | log2 fold change (nilotinib) | log2 fold change [3] | log2 fold change (dasatinib) | log2 fold change [4] | log2 fold change [5] | log2 fold change (quisinostat) | log2 fold change (tipifarnib) | log2 fold change [6] | log2 fold change [7] | log2 fold change [8]
ZC3HC1 (UniProt Q86WB0) | 0.042 | 0.001 | 0.023 | 0.222 (active) | 0.013 | -0.082 | -0.036 | 0.025 | -0.019 | -0.094 | -0.013 | -0.005 | 0.029 | 0.007 | -0.009 | -0.033 | -0.03 | 0.025 | 0.017 | 0.024
USP3 (UniProt Q9Y6I4) | -0.016 | 0.001 | -0.033 | 0.031 | 0.01 | -0.056 | 0.021 | -0.03 | 0.01 | -0.04 | 0.045 | -0.015 | -0.028 | 0.028 | 0.008 | -0.01 | -0.054 | 0.107 | -0.005 | -0.042
VTN (UniProt P04004) | -0.057 | 0.026 | 0.019 | -0.384 (active) | 0.018 | 0.164 | -0.006 | -0.023 | -0.054 | 0.148 | 0.04 | 0.064 | 0.019 | -0.102 | 0 | 0.022 | -0.092 | 0.006 | -0.063 | -0.03
ZC3H13 (UniProt Q5T200) | -0.013 | -0.022 | -0.057 | 0.039 | 0.041 | -0.063 | 0.062 | 0.149 | 0.017 | 0.102 | -0.033 | 0.137 | -0.035 | 0.144 | -0.044 | -0.067 | -0.184 | 0.002 | 0.028 | -0.049
WRB (UniProt O00258) | -0.067 | -0.118 | 0.034 | -0.138 | 0.006 | 0.348 (active) | -0.033 | -0.074 | -0.017 | 0.339 | 0.06 | -0.017 | -0.014 | 0.183 | 0.082 | 0.015 | -0.044 | -0.005 | 0.071 | 0.024
YTHDF3 (UniProt Q7Z739) | -0.065 | 0.05 | 0.01 | -0.035 | 0.017 | 0.107 | -0.03 | 0.078 | -0.073 | 0.097 | -0.246 | -0.038 | 0.022 | 0.014 | -0.006 | -0.06 | -0.311 | 0.063 | -0.016 | -0.039
WIPI2 (UniProt Q9Y4P8) | 0.006 | -0.024 | -0.02 | -0.086 | -0.008 | 0.089 | -0.003 | 0.098 | -0.025 | 0.035 | 0.032 | 0.043 | 0.007 | -0.018 | -0.004 | -0.054 | 0.011 | 0.053 | -0.005 | 0.021
USP8 (UniProt P40818) | -0.011 | -0.048 | -0.009 | 0.002 | -0.023 | -0.077 | -0.013 | 0.001 | -0.026 | 0.017 | -0.014 | -0.007 | 0.005 | 0.042 | 0.024 | -0.015 | -0.01 | 0.016 | -0.016 | 0.026
WDR20 isoform 7 (UniProt Q8TBZ3) | 0.015 | -0.006 | -0.069 | -0.416 (active) | 0.043 | -0.009 | 0 | -0.022 | 0.07 | 0.081 | -0.001 | 0.029 | 0.055 | -0.229 | 0.038 | 0.027 | -0.174 | 0.009 | -0.026 | -0.042
WDR24 (UniProt Q96S15) | -0.004 | 0.104 | -0.006 | -0.072 | 0.004 | 0.072 | 0.065 | -0.166 | -0.134 | 0.125 | 0.124 | -0.09 | -0.072 | 0.05 | -0.022 | -0.013 | -0.096 | 0.038 | 0.04 | -0.002
VPS18 (UniProt Q9P253) | 0.009 | -0.017 | -0.049 | -0.056 | -0.04 | -0.032 | -0.003 | -0.004 | -0.06 | 0.047 | -0.013 | -0.029 | -0.016 | 0.003 | -0.005 | -0.018 | -0.05 | 0.029 | 0.01 | -0.019
WDR36 (UniProt Q8NI36) | 0.013 | -0.008 | -0.02 | 0.024 | 0.016 | -0.097 | 0.017 | 0.061 | 0.005 | -0.004 | 0.003 | -0.015 | 0.012 | 0.002 | 0.025 | -0.014 | -0.002 | 0.03 | -0.004 | -0.01
WRN (UniProt Q14191) | -0.008 | 0.006 | -0.031 | -0.042 | -0.034 | -0.008 | 0.037 | 0.02 | -0.064 | 0.073 | -0.027 | -0.018 | -0.108 | -0.004 | 0.022 | -0.042 | -0.005 | 0.03 | 0.089 | -0.013
UNC13D (UniProt Q70J99) | -0.032 | -0.032 | -0.038 | 0.029 | -0.039 | -0.089 | -0.015 | 0.009 | -0.066 | 0.002 | 0.043 | -0.014 | -0.05 | 0 | 0 | -0.079 | -0.006 | 0.05 | 0.022 | -0.024
YRDC (UniProt Q86U90) | -0.028 | -0.038 | -0.047 | -0.039 | 0.018 | 0.055 | 0.027 | 0.035 | 0.022 | 0.01 | 0 | 0.021 | 0.022 | 0.018 | -0.019 | -0.019 | 0.008 | -0.004 | 0.01 | -0.003
UXT isoform 2 (UniProt Q9UBK9) | -0.018 | -0.073 | 0.003 | -0.018 | -0.006 | 0.084 | -0.053 | 0.012 | 0.089 | 0.065 | 0.012 | -0.019 | 0.079 | 0.019 | -0.05 | -0.03 | -0.015 | -0.04 | -0.026 | -0.036
